Measured values: ChEMBL document CHEMBL1961873, “Compounds: GSK PKIS; Assays: Nanosyn kinase panel” (2012)

What was measured:
[1] = biological target: T1, Serine/threonine-protein kinase Nek9 (Homo sapiens) (UniProt Q8TD19); settings: at 1 µM;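 also: each value is a mean percent inhibition of NEK9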
T1 sequence (whole entry): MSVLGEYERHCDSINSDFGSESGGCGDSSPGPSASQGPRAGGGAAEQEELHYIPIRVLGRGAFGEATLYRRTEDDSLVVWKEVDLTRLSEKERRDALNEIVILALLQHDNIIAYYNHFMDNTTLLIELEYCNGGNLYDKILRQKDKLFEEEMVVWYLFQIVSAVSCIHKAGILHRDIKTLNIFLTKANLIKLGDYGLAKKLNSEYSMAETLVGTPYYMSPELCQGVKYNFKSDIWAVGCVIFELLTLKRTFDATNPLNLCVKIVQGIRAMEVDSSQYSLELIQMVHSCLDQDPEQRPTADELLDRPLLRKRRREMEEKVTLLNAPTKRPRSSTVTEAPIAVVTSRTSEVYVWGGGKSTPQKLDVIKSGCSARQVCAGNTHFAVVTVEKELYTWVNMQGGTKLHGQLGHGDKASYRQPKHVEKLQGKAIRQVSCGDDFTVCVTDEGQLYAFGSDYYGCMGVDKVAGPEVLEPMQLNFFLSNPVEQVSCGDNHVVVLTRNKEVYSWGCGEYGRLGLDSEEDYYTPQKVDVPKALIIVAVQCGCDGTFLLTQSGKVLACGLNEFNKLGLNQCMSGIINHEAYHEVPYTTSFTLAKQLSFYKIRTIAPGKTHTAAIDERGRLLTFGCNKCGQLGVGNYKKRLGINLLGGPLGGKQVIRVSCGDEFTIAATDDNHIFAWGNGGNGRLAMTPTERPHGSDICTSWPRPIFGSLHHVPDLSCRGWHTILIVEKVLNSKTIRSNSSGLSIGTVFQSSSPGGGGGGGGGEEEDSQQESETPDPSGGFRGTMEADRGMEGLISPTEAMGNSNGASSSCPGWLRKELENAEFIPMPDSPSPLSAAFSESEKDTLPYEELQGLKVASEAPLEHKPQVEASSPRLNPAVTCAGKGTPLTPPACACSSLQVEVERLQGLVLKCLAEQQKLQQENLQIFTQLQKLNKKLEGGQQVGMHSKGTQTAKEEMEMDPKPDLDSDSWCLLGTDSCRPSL

[2] = biological target: Serine/threonine-protein kinase PLK1 (Homo sapiens) (UniProt P53350); settings: at 0.1 µM
[3] = biological target: Serine/threonine-protein kinase PLK1 (Homo sapiens) (UniProt P53350); settings: at 1 µM
[4] = biological target: T2, Dual specificity protein kinase TTK (Homo sapiens) (UniProt P33981); settings: at 0.1 µM
T2 sequence (whole entry): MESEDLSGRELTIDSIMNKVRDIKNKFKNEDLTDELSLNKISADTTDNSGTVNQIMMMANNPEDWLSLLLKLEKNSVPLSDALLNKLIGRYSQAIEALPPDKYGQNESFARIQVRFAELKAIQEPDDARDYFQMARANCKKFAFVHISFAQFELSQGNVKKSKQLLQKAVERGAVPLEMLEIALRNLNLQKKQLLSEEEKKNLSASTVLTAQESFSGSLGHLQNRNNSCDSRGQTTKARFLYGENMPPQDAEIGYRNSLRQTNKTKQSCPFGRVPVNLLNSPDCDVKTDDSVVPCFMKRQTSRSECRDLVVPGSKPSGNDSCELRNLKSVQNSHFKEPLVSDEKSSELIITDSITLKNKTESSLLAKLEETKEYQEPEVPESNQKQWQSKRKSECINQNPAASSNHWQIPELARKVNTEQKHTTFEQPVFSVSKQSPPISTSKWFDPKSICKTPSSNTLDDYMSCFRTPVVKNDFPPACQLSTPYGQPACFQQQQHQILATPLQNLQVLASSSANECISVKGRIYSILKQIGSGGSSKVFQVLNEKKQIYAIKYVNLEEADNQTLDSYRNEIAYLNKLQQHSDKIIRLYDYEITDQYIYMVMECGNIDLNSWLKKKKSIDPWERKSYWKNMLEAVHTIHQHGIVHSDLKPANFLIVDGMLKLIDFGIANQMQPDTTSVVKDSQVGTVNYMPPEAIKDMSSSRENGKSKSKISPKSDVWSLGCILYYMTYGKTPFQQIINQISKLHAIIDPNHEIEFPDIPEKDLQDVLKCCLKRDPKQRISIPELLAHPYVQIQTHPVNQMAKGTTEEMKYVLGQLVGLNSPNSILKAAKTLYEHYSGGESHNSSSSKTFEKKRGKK

[5] = tested on: T3, Receptor-type tyrosine-protein kinase FLT3 (Homo sapiens), P36888 [D835Y]; settings: at 1 µM
T3 sequence (whole entry): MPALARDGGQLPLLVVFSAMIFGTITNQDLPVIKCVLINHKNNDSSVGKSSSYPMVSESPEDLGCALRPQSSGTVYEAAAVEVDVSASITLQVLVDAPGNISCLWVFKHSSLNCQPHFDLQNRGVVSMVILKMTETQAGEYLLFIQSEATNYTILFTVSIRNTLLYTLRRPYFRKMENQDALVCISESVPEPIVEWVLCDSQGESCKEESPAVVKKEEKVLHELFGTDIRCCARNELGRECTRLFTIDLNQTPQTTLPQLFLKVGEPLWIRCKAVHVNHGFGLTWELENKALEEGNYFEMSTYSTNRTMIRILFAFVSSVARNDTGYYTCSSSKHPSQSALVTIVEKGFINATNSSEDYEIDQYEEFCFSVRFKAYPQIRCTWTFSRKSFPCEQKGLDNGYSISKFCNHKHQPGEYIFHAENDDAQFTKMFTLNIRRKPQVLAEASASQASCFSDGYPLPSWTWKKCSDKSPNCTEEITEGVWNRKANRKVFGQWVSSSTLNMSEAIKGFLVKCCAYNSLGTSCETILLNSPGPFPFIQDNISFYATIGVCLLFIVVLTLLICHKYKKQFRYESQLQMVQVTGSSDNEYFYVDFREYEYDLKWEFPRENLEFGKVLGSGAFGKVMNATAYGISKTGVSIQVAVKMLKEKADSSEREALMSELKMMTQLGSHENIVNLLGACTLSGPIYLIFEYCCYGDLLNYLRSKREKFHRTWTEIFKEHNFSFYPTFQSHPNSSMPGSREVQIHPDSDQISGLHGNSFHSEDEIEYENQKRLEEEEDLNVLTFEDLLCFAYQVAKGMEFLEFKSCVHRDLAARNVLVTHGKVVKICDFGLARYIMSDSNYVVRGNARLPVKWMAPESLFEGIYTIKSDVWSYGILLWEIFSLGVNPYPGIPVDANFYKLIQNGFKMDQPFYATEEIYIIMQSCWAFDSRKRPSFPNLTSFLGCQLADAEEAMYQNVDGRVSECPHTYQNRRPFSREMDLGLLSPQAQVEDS

[6] = biological target: Vascular endothelial growth factor receptor 3 (Homo sapiens) (UniProt P35916); settings: at 0.1 µM
[7] = biological target: Vascular endothelial growth factor receptor 3 (Homo sapiens) (UniProt P35916); settings: at 1 µM
[8] = biological target: Macrophage colony-stimulating factor 1 receptor (Homo sapiens) (UniProt P07333); settings: at 0.1 µM
[9] = biological target: Macrophage colony-stimulating factor 1 receptor (Homo sapiens) (UniProt P07333); settings: at 1 µM
[10] = biological target: Tyrosine-protein kinase Fyn (Homo sapiens) (UniProt P06241); settings: at 0.1 µM
[11] = biological target: Tyrosine-protein kinase Fyn (Homo sapiens) (UniProt P06241); settings: at 1 µM
[12] = biological target: Tyrosine-protein kinase HCK (Homo sapiens) (UniProt P08631); settings: at 0.1 µM
[13] = biological target: Tyrosine-protein kinase HCK (Homo sapiens) (UniProt P08631); settings: at 1 µM
[14] = biological target: Insulin-like growth factor 1 receptor (Homo sapiens) (UniProt P08069); settings: at 0.1 µM
[15] = biological target: Insulin-like growth factor 1 receptor (Homo sapiens) (UniProt P08069); settings: at 1 µM
[16] = biological target: Insulin receptor (Homo sapiens) (UniProt P06213); settings: at 0.1 µM
[17] = biological target: Insulin receptor (Homo sapiens) (UniProt P06213); settings: at 1 µM
[18] = biological target: Insulin receptor-related protein (Homo sapiens) (UniProt P14616); settings: at 0.1 µM
[19] = biological target: Insulin receptor-related protein (Homo sapiens) (UniProt P14616); settings: at 1 µM
[20] = biological target: T4, Tyrosine-protein kinase ITK/TSK (Homo sapiens) (UniProt Q08881); settings: at 0.1 µM;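 also: mean percent inhibition of ITK from the GSK PKIS screen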
T4 sequence (whole entry): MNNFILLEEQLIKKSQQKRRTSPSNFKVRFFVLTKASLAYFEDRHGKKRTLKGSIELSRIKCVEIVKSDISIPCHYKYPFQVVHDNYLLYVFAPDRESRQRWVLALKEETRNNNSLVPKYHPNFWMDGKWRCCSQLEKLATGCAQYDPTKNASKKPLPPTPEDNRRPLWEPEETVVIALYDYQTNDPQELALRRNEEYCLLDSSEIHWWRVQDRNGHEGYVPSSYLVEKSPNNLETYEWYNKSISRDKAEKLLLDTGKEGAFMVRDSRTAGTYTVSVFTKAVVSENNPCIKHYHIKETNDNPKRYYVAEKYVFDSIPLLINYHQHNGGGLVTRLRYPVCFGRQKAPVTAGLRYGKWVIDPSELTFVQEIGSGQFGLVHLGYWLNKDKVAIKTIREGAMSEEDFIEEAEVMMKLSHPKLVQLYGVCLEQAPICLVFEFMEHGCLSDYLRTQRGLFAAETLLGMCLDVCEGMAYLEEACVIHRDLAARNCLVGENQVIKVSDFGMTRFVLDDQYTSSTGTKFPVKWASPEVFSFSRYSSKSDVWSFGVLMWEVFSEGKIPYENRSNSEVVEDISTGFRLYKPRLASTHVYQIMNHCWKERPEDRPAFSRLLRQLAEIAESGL

Chain of Insulin receptor-related protein (Homo sapiens) (P14616 27-742 limits assumed): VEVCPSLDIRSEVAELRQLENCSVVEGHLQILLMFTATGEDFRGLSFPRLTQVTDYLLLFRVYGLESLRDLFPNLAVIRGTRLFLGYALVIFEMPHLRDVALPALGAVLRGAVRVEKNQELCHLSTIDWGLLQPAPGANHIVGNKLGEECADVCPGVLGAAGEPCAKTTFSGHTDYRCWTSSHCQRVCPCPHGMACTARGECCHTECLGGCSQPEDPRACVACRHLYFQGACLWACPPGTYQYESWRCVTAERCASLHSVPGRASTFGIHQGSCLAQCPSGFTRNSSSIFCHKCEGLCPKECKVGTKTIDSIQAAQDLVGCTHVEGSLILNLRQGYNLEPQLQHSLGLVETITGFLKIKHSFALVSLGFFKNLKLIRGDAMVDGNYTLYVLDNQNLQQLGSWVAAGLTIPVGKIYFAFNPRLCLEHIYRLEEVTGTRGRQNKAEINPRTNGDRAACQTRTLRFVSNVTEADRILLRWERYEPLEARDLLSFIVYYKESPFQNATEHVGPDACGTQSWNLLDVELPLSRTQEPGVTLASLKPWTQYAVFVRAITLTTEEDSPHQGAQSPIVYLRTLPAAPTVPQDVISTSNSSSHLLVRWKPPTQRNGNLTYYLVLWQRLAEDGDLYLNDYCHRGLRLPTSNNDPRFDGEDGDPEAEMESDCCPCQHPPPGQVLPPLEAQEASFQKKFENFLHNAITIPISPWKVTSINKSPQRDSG
Chain of Insulin receptor-related protein (Homo sapiens) (P14616 747-1297 limits assumed): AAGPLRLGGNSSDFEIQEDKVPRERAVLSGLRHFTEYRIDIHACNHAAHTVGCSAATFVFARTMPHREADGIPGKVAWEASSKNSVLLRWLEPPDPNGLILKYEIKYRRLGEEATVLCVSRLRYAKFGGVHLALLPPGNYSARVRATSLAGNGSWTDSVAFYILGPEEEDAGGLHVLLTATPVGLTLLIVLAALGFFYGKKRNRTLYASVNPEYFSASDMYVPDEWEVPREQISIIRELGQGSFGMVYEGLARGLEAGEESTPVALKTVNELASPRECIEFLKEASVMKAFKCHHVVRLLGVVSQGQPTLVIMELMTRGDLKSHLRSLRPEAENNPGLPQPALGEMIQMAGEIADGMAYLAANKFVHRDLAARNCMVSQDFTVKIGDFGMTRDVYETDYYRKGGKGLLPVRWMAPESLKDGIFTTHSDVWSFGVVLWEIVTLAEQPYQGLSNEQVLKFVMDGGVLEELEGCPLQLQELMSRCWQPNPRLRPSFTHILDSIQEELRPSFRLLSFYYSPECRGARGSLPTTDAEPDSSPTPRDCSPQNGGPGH
Chain of Tyrosine-protein kinase HCK (Homo sapiens) (P08631 2-526 limits assumed): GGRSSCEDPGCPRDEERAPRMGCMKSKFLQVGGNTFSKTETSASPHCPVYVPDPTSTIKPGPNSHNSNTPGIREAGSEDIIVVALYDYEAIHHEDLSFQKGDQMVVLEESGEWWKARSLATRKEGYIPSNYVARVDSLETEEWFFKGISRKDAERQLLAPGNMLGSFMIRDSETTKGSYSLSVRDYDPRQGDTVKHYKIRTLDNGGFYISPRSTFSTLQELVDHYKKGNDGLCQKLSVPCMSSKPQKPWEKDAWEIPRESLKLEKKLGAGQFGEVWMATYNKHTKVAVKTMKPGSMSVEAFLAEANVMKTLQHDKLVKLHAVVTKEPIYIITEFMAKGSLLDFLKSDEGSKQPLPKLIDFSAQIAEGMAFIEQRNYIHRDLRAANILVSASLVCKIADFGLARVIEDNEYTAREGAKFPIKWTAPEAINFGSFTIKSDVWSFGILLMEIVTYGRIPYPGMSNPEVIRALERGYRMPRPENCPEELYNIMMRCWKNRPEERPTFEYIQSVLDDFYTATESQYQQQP
Chain of Serine/threonine-protein kinase PLK1 (Homo sapiens) (P53350 whole entry): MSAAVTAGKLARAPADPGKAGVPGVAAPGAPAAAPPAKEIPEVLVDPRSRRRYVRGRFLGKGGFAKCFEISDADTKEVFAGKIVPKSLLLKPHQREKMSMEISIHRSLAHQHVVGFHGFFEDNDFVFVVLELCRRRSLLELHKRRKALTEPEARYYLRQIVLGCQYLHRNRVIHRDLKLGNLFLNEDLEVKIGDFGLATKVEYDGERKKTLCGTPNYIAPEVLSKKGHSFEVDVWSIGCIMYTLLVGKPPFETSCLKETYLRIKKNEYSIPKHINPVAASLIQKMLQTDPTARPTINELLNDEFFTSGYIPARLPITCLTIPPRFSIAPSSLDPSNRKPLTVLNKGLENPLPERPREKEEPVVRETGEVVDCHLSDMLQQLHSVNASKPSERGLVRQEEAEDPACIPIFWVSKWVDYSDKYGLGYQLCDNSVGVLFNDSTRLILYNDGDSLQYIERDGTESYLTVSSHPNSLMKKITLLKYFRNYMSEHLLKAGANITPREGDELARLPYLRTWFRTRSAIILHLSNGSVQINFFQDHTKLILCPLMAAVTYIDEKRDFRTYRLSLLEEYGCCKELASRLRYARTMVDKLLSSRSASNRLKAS
Chain of Insulin-like growth factor 1 receptor (Homo sapiens) (P08069 31-736 limits assumed): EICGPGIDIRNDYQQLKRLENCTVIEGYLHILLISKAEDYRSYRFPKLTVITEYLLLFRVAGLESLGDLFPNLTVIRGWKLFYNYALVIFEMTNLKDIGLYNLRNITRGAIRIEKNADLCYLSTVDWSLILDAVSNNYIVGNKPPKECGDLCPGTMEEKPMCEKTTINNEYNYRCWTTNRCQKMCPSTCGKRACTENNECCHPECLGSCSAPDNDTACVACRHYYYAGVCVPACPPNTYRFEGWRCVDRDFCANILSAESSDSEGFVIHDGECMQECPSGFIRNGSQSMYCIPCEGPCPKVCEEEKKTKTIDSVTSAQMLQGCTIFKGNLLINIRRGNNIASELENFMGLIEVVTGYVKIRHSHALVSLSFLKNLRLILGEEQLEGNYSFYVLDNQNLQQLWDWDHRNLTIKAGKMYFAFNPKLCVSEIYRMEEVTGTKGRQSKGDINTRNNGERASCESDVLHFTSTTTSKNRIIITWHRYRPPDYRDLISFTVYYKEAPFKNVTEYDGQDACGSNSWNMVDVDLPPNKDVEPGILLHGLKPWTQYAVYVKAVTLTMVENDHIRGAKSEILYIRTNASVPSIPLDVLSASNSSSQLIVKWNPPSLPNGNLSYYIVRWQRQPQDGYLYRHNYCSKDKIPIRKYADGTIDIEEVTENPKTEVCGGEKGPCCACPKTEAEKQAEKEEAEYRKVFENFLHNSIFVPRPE
Chain of Insulin-like growth factor 1 receptor (Homo sapiens) (P08069 741-1367 limits assumed): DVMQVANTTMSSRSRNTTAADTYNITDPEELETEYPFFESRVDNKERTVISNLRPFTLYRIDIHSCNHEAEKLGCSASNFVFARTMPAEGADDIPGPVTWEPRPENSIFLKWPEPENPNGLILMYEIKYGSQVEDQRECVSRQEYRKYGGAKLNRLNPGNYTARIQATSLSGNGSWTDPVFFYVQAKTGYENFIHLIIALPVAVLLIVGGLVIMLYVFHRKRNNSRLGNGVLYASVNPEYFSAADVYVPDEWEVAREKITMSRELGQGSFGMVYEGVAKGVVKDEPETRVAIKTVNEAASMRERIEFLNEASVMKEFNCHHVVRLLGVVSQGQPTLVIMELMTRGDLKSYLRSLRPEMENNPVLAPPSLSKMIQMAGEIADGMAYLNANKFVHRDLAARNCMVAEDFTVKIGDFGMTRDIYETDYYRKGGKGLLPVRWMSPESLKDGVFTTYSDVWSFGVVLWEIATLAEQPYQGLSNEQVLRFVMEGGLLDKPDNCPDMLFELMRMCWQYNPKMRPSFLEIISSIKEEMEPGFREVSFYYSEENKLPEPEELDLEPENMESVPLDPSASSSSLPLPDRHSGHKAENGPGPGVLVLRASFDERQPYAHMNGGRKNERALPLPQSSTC
Chain of Tyrosine-protein kinase Fyn (Homo sapiens) (P06241 2-537 limits assumed): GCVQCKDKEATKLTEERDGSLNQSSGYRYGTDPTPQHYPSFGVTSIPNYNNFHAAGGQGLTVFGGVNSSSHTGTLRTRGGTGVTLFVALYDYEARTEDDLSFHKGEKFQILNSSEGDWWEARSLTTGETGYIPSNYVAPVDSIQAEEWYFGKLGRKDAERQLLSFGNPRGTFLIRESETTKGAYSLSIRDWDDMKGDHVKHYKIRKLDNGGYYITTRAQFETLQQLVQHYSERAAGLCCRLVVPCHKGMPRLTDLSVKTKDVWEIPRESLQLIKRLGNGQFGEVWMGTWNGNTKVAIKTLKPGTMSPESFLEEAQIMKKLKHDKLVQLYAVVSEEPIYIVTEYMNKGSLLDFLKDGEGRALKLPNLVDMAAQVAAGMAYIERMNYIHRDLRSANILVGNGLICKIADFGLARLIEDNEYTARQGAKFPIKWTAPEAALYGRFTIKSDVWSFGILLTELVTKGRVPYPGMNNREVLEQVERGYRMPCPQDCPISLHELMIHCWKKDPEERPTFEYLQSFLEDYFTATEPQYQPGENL

`CN(C)CCOc1ccc(-c2cc(-c3ccc4c(c3)CCC4=NO)c(-c3ccncc3)o2)cc1` gave an inhibition [1] of -0.58%, an inhibition [2] of 1.65% and an inhibition [3] of -0.86%. The inhibition [4] was 1.31%, the inhibition [5] was -3.1% and the inhibition [6] was -0.84%. The inhibition [7] was -0.94%, the inhibition [8] was -3.24% and the inhibition [9] was -0.1%. The inhibition [10] was 1.29%, the inhibition [11] was 8% and the inhibition [12] was -2.29%. The inhibition [13] was 2.91%, the inhibition [14] was -3.2% and the inhibition [15] was 0.2%. It also gave an inhibition [16] of 3.17%, an inhibition [17] of 1.94% and an inhibition [18] of -1.33%. It also gave an inhibition [19] of -1.94% and an inhibition [20] of -1.36%.

`NC(=O)c1ccc(Oc2nccc(-c3c(-c4ccc(F)cc4)ncn3C3CCNCC3)n2)cc1` showed an inhibition [1] of 4.67%, an inhibition [2] of 5.93% and an inhibition [3] of 9.34%. It also gave an inhibition [4] of 8.68%, an inhibition [5] of 1.08% and an inhibition [6] of 7.32%. It also gave an inhibition [7] of 4.57%, an inhibition [8] of 5.61% and an inhibition [9] of 6.15%. It also gave an inhibition [10] of 2.66%, an inhibition [11] of 3.44% and an inhibition [12] of 6.86%. The inhibition [13] was 8.21%, the inhibition [14] was 5.51% and the inhibition [15] was 7.32%. It also gave an inhibition [16] of 7.88%, an inhibition [17] of 6.48% and an inhibition [18] of 3.06%. The inhibition [19] was 4.99% and the inhibition [20] was 3.1%.

Molecule `NS(=O)(=O)c1ccc(Nc2cc(-c3ccc(O)c(F)c3)n[nH]2)cc1` has an inhibition [1] of 2.31%, an inhibition [2] of -1.16% and an inhibition [3] of -3.09%. It also gave an inhibition [4] of -2.03%, an inhibition [5] of 34.1% and an inhibition [6] of 0.48%. The inhibition [7] was 16.5%, the inhibition [8] was 0.43% and the inhibition [9] was 23.6%. The inhibition [10] was 0.43%, the inhibition [11] was 9.16% and the inhibition [12] was 0.38%. It also gave an inhibition [13] of 11.1%, an inhibition [14] of -1.39% and an inhibition [15] of -0.67%. For the same molecule, the inhibition [16] was -3.62%, the inhibition [17] was 2.77% and the inhibition [18] was -4.66%. For the same molecule, the inhibition [19] was -2.36% and the inhibition [20] was 0.74%.

With `O=C(Nc1n[nH]c2cc(-c3cc(F)ccc3F)ccc12)C1CC1` the inhibition [1] was 10.9%, the inhibition [2] was 4.33% and the inhibition [3] was 3.61%. The inhibition [4] was 8.84%, the inhibition [5] was -2.14% and the inhibition [6] was 0.33%. The inhibition [7] was 1.03%, the inhibition [8] was -1.77% and the inhibition [9] was 2.78%. For the same molecule, the inhibition [10] was 2.47%, the inhibition [11] was 6.73% and the inhibition [12] was 7.73%. For the same molecule, the inhibition [13] was 8.12%, the inhibition [14] was 0.54% and the inhibition [15] was 2.05%. The inhibition [16] was 7.13%, the inhibition [17] was 4.97% and the inhibition [18] was 1.56%. It also gave an inhibition [19] of 0.94% and an inhibition [20] of 2.16%.

`COC(=O)Nc1nc2ccc(Sc3ccc(NC(=O)Nc4cc(C(F)(F)F)ccc4F)cc3)cc2[nH]1` showed an inhibition [1] of -0.45%, an inhibition [2] of -0.3% and an inhibition [3] of 0.84%. It also gave an inhibition [4] of 1.23%, an inhibition [5] of 6.34% and an inhibition [6] of 14.8%. The inhibition [7] was 21.7%, the inhibition [8] was 0.81% and the inhibition [9] was 3.42%. It also gave an inhibition [10] of -1.41%, an inhibition [11] of 3.27% and an inhibition [12] of 39.5%. For the same molecule, the inhibition [13] was 14.4%, the inhibition [14] was 10.6% and the inhibition [15] was 6.91%. It also gave an inhibition [16] of 2.28%, an inhibition [17] of -0.75% and an inhibition [18] of 1.45%. The inhibition [19] was -0.55% and the inhibition [20] was 0.19%.

Work on `CCc1cccc(CC)c1/C=C/c1cncc(C(=O)NC)c1` yielded an inhibition [1] of -1.94%, an inhibition [2] of 1.32% and an inhibition [3] of 1.99%. For the same molecule, the inhibition [4] was 3.43%, the inhibition [5] was 4.06% and the inhibition [6] was 1.11%. It also gave an inhibition [7] of 2.42%, an inhibition [8] of -1.63% and an inhibition [9] of 6.91%. For the same molecule, the inhibition [10] was 3.51%, the inhibition [11] was 3.44% and the inhibition [12] was 5.19%. The inhibition [13] was 10%, the inhibition [14] was 3.36% and the inhibition [15] was 3.86%. It also gave an inhibition [16] of 1.7%, an inhibition [17] of 1.65% and an inhibition [18] of 5.5%. For the same molecule, the inhibition [19] was 2.06% and the inhibition [20] was 0.83%.
